# Source: PubChem BioAssay (NCATS)
# Results filed as inconclusive are left out. Calls of active or inactive are those of the source. Unless noted, the call rests on the fitted dose curve; in most records, active means well fitted curve in the direction sought with a large enough effect; inconclusive means small, poorly fitted or top-dose-only effect, or another doubt; inactive means no such curve, though single readings can be large; an effect the other way counts as inactive or inconclusive.
# Tests used:
# [1] = molecular target: Lysosomal acid glucosylceramidase (Homo sapiens) (UniProt P04062); experiment: Glucocerebrosidase-p2 (AID 348; in the data active means potency below about 10 µM; further: potency means the concentration at half of the fitted maximal effect); conditions: purified GBA, blue fluorogenic substrate, 40 min
# Procedure, shortened: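 Normal human glucocerebrosidase (0.2 nM) with blue fluorogenic substrate (80 uM final) in citrate/phosphate pH 5.9 with 10mM sodium taurocholate, 0.01% tween-20; 40 min RT, NaOH/glycine stop; fluorescence Ex 365/Em 440; AC50 from a titration from 0.6 nM upwards.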
# [2] = AP1 Signaling Pathway (AID 357; active means well fitted curve in either direction with a large enough effect, not every such curve was filed as active;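 further: ME-180 reporter cells stimulated with EGF at its EC50 level; on the % scale 0 is the no-effect control and ±100 the full control effect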); conditions: ME-180 AP-1-bla reporter, EGF-induced, beta-lactamase ratio, 5 h; at 7.69 µM (top of the series) unless noted
# Procedure, shortened: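 AP-1-bla ME-180 cells, Opti-MEM + 0.5% dialyzed FBS, plated overnight 37 °C. Cpd titration + EC50 EGF, 5 h 37 °C. CCF4 2.5 h RT; ex 405, em 460/530 ratio → %activity, AC50.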
# [3] = molecular target: Cytochrome P450 1A2 (Homo sapiens) (UniProt P05177); experiment: p450-cyp1a2 (AID 410; calls by dose curve; further: potency means the concentration at half of the fitted maximal effect); conditions: recombinant CYP1A2, luciferin-ME demethylation, luminescence; series mostly up to 57 µM
# Procedure, shortened: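 O-Demethylation of luciferin 6' methyl ether by human CYP1A2 is monitored as luciferase luminescence. Substrate sits at Km (100uM); enzyme is 20nM. Values are scaled to 57 uM furafylline as maximal inhibition.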
# [4] = NFAT Signaling Pathway (AID 444; active means well fitted curve in either direction with a large enough effect, not every such curve was filed as active;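 further: carbachol stimulus at about its EC50 of 1 µM final; on the % scale 0 is the no-effect control and ±100 the full control effect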); conditions: Jurkat NFAT-bla M1, carbachol, beta-lactamase ratio, 5 h; at 7.69 µM (top of the series) unless noted
# Procedure, shortened: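 Jurkat cells carrying an NFAT-driven β-lactamase reporter and co-transfected muscarinic M1 receptor were treated with compound plus carbachol (1 uM final, an EC50 level) for 5 h at 37 °C. CCF4 loading followed for 1 h at RT; 460/530 nm ratio gave %activity.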
# [5] = Stat Signaling Pathway (AID 446; active means well fitted curve in either direction with a large enough effect, not every such curve was filed as active;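 further: ME-180 cervical cancer cells given 40 pM IL-6 alongside compound; SIE-controlled beta-lactamase reporter measured as 460/530 nm FRET emission ratio; on the % scale 0 is the no-effect control and ±100 the full control effect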); conditions: ME-180 (cervical carcinoma) SIE beta-lactamase reporter, IL-6 stimulated, 5 h; at 7.69 µM (top of the series) unless noted
# Procedure, shortened: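 Emission at 460 and 530 nm (excitation 405 nm) reports SIE-controlled beta-lactamase in ME-180 cells. Cells received compound with 40 pM IL-6 for 5 hrs at 37 C; data scaled between 300 pM IL-6 and 125 nM JAK-inhibitor controls.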
# [6] = molecular target: Glucocorticoid receptor (Homo sapiens) (UniProt P04150); experiment: GR-GFP Redistribution (AID 450;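 active means compounds whose dose series gives a full or clear partial fitted curve of increased nuclear translocation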; further: potency means the concentration at half of the fitted maximal effect); conditions: U2OS GR-GFP nuclear translocation, laser cytometry, 2 h
# [7] = molecular target: Glucocorticoid receptor (Homo sapiens) (UniProt P04150); experiment: GR-EFC Redistribution (AID 451; calls by dose curve; further: potency means the concentration at half of the fitted maximal effect); conditions: CHO-K1 GR-EFC translocation, beta-gal luminescence, 2 h
# Procedure, shortened: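 CHO-K1 cells stably expressing nuclear-localized β-gal enzyme acceptor and GR fused C-terminally to the enzyme donor fragment; ligand-driven nuclear translocation restores β-gal by complementation. Compounds titrated up to 46 uM final, 2 h at 37 °C; luminescence read.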
# [8] = molecular target: Mitogen-activated protein kinase 10 (Mus musculus) (UniProt Q61831); experiment: JNK3 AlphaScreen Assay (AID 530; active means well fitted curve in either direction with a large enough effect, not every such curve was filed as active;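 further: kinase came from lysate of stimulated human HepG2 cells; signal reports phosphorylation of biotinylated GST-cJun 1-79 at Ser73 with 10 µM ATP; on the % scale 0 is the no-effect control and ±100 the full control effect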); conditions: JNK3 lysate, c-Jun phosphorylation; series mostly up to 57.1 µM
# Procedure, shortened: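 Phosphorylation of biotinylated GST-cJun(1-79) at Ser73 is measured by AlphaScreen proximity luminescence. Enzyme is JNK3 in HepG2 lysates activated with interleukin-1beta and tumor necrosis factor alpha; ATP is 10 uM final.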
# [9] = molecular target: 3',5'-cyclic-AMP phosphodiesterase 4B (Homo sapiens) (UniProt Q07343); experiment: qHTS Assay for Inhibitors of PDE-IV (AID 607; active means well fitted activation curve with a large enough effect in the main read-out, with a control signal flat, not every such curve was filed as active; further: % of control where 0% means no effect); conditions: HEK293 ACTOne CNG channel cells, membrane potential fluorescence; series mostly up to 22.9 µM
# Procedure, shortened: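 The readout is membrane depolarisation from a cAMP-sensing CNG channel, detected with a potential dye at ex 535/em 590. Cells were HEK293-derived (endogenous PDE-IV) at 1000 cells/well, titrated up to 22.9 uM final.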
# [10] = qHTS Assay for Lipid Storage Modulators (AID 1519; calls by dose curve); conditions: Drosophila S3 cells, BODIPY lipid droplet/cell ratio, laser cytometry, cells loaded with oleic acid; for activity change, negative = inhibition: at 57.5 µM (top of the series)
# Procedure, shortened: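 Cells seeded at 5,000 per well were treated with compounds over a concentration series and loaded with oleic acid (400 uM, as added). Lipid droplet fluorescence (488 nm excitation, 500-530 nm channel) was read by laser-scanning cytometry and normalized to 20 uM Triacsin C.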
# [11] = molecular target: Dual specificity protein kinase CLK4 (Homo sapiens) (UniProt Q9HAZ1); experiment: qHTS Assay for Inhibitors of CDC-like Kinase 4 (Kinase-Glo Assay) (AID 1770); conditions: recombinant Clk4, Kinase-Glo ATP depletion luminescence; series mostly up to 66.7 µM; further: nearly all actives have a fitted effect of over 65% in size; further: potency means the concentration at half of the fitted maximal effect
# Procedure, shortened: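 Clk4 25 nM, RS peptide 100 uM, ATP 1 uM, pH 7.5 Tris, 10 mM MgCl2, 2.5 mM DTT; 4.5 h RT; ATP depletion read by Kinase-Glo luminescence.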
# [12] = molecular target: Dual specificity protein kinase CLK4 (Homo sapiens) (UniProt Q9HAZ1); experiment: qHTS Assay for Inhibitors of CDC-like Kinase 4 (ADP-Glo Assay) (AID 1771); conditions: recombinant CLK4, ADP-Glo luminescence; series mostly up to 80 µM; further: nearly all actives have a fitted effect of over 70% in size; further: potency means the concentration at half of the fitted maximal effect
# Procedure, shortened: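 Compounds are pin-transferred onto substrate mix (100 uM RS peptide, 1 uM ATP), then 25 nM Clk4 is added. After 1 hr at room temperature, ADP-Glo reagent runs 45 min, detection reagent 30 min, then luminescence is read.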
# [13] = molecular target: Dual specificity protein kinase CLK4 (Homo sapiens) (UniProt Q9HAZ1); experiment: qHTS Assay for Inhibitors of CDC-like Kinase 4 (ADP-FP Assay) (AID 1795); conditions: Transcreener ADP fluorescence polarization; series mostly up to 50 µM; further: nearly all actives have a fitted effect of over 60% in size; further: potency means the concentration at half of the fitted maximal effect
# Procedure, shortened: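 Kinase activity was followed as ADP output, converted from fluorescence polarization with a calibration curve. Reactions ran one hour at low ATP (1 uM) with RS peptide substrate.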
# [14] = molecular target: Ubiquitin carboxyl-terminal hydrolase 1 (Homo sapiens) (UniProt O94782); experiment: Inhibitors of USP1/UAF1: Pilot qHTS (AID 504865); conditions: purified USP1/UAF1, Ub-rhodamine cleavage fluorescence; series mostly up to 54.9 µM;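 further: rhodamine fluorescence freed from ubiquitin-rhodamine substrate followed over time; top concentration of the series differs between compounds; on the % scale 0 is the no-effect control and ±100 the full control effect; nearly all actives have a fitted effect of over 35% in size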
# Procedure, shortened: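 Enzyme-free wells gave the negative control, while test wells held 1nM USP1/UAF1 preincubated with compound for 15 min at room temperature. Ub-Rho at 150nM final started the reaction, and fluorescence at 480/540 nm was recorded kinetically.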
# [15] = Primary qHTS for small molecule stabilizers of the endoplasmic reticulum resident proteome: Secreted ER Calcium Modulated Protein (SERCaMP) assay (AID 1508630); conditions: SH-SY5Y GLuc-SERCaMP (Gaussia luciferase released on ER calcium loss) secretion, thapsigargin, luminescence; series mostly up to 38.4 µM; further: on the % scale 0 is the no-effect control and ±100 the full control effect
# Procedure, shortened: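 The SH-SY5Y reporter protocol was run at 3 concentrations up to 38.3 uM (primary) or 11 concentrations (follow-up): 16 h compound, 100 nM thapsigargin for 4 h, then extracellular luciferase luminescence.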
# [16] = molecular target: Cytochrome P450 3A4 (Homo sapiens) (UniProt P08684); experiment: qHTS Assay for Activators of Cytochrome P450 3A4 (AID 885); conditions: recombinant CYP3A4, Luciferin-PPXE luminescence, 60 min; series mostly up to 57.1 µM; further: nearly all actives have a fitted effect of over 65% in size
# Procedure, shortened: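 Activators are scored by enhanced luminescence from CYP3A4 conversion of luciferin-PPXE (25uM, equal to KM) to luciferin, after 60 min at RT with an NADPH-regenerating system.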
# [17] = measured here: cell count channel max response
# [18] = measured here: lipid channel max response
# Cytochrome P450 1A2 (Homo sapiens), sequence (P05177 whole entry, looked up): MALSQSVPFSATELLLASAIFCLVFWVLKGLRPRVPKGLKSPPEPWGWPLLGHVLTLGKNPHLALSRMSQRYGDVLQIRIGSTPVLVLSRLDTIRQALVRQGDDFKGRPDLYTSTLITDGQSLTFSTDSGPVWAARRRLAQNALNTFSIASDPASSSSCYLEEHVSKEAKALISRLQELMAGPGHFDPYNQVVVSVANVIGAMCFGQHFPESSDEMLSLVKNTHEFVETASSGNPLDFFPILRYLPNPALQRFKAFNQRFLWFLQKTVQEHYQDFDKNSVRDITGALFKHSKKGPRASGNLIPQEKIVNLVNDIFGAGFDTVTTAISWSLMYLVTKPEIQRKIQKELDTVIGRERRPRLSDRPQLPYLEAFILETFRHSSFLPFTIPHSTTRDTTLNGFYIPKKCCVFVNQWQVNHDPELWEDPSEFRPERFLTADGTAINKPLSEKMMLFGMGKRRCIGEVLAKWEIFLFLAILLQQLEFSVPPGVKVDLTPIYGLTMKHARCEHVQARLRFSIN
# Lysosomal acid glucosylceramidase (Homo sapiens), sequence (P04062 whole entry, looked up): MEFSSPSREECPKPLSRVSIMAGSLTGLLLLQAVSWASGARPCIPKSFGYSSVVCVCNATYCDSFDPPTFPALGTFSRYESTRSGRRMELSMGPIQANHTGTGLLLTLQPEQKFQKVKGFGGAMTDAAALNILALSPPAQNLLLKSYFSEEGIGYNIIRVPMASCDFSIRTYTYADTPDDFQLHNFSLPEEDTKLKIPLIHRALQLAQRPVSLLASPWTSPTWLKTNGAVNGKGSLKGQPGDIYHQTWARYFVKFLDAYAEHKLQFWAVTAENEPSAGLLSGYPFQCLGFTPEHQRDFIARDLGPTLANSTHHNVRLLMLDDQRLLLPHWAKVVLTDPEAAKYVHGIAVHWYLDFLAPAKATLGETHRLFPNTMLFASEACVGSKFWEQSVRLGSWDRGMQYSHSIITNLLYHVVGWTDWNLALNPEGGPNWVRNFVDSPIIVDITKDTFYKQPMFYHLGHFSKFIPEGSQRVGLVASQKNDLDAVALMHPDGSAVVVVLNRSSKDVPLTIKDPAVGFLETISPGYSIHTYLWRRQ
# Ubiquitin carboxyl-terminal hydrolase 1 (Homo sapiens), sequence (O94782 whole entry, looked up): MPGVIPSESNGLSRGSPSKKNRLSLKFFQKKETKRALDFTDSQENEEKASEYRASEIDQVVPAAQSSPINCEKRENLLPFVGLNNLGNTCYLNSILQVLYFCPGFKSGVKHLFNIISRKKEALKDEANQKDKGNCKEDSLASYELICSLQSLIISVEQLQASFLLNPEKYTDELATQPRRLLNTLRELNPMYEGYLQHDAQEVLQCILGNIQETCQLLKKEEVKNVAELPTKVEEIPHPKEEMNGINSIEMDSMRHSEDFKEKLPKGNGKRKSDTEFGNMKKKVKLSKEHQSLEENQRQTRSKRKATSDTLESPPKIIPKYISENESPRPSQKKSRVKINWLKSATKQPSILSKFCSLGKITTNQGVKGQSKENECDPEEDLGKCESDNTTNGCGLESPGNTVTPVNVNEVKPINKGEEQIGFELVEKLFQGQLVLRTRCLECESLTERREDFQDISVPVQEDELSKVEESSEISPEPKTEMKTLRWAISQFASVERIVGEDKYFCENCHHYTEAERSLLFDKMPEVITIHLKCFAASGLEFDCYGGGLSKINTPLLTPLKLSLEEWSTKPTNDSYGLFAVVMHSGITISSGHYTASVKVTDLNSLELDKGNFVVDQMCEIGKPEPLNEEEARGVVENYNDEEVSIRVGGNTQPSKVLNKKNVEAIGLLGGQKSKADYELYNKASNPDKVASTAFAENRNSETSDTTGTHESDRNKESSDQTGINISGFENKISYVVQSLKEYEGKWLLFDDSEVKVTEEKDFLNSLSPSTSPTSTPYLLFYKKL
# Glucocorticoid receptor (Homo sapiens), sequence (P04150 whole entry, looked up, the tested form may be a part): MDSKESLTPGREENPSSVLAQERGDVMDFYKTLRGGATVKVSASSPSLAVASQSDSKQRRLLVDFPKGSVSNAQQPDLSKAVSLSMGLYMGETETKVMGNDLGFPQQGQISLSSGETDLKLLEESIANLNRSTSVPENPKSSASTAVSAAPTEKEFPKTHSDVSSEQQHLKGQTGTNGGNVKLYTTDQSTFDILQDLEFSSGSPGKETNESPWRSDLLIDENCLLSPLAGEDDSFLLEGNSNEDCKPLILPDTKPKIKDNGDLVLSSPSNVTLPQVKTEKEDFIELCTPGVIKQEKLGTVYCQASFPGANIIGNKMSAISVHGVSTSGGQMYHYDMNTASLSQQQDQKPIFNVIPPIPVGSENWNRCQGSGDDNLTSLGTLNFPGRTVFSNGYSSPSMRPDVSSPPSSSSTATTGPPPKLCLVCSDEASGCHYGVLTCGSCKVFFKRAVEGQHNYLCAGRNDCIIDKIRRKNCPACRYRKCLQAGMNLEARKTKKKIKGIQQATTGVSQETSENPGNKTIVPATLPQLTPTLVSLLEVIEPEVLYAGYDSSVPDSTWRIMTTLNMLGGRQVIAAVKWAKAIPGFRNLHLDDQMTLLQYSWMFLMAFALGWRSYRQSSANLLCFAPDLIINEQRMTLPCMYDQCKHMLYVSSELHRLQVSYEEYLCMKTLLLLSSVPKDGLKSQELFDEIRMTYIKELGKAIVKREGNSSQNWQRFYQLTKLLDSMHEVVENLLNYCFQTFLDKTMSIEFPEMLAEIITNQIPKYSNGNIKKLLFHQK
# Dual specificity protein kinase CLK4 (Homo sapiens), sequence (Q9HAZ1 whole entry, looked up): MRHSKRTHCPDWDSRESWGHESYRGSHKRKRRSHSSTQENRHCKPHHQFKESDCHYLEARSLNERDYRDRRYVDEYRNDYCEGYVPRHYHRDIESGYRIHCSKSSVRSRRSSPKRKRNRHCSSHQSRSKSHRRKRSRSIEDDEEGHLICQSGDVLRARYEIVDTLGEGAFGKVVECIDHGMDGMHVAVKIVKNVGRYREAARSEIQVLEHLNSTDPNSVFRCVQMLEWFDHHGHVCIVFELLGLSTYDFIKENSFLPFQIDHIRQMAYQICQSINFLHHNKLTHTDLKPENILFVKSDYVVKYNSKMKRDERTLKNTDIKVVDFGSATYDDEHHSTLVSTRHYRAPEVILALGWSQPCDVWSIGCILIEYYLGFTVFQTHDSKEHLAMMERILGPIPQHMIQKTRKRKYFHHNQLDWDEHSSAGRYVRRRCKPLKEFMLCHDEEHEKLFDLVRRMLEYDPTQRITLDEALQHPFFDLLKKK
# 3',5'-cyclic-AMP phosphodiesterase 4B (Homo sapiens), sequence (Q07343 whole entry, looked up): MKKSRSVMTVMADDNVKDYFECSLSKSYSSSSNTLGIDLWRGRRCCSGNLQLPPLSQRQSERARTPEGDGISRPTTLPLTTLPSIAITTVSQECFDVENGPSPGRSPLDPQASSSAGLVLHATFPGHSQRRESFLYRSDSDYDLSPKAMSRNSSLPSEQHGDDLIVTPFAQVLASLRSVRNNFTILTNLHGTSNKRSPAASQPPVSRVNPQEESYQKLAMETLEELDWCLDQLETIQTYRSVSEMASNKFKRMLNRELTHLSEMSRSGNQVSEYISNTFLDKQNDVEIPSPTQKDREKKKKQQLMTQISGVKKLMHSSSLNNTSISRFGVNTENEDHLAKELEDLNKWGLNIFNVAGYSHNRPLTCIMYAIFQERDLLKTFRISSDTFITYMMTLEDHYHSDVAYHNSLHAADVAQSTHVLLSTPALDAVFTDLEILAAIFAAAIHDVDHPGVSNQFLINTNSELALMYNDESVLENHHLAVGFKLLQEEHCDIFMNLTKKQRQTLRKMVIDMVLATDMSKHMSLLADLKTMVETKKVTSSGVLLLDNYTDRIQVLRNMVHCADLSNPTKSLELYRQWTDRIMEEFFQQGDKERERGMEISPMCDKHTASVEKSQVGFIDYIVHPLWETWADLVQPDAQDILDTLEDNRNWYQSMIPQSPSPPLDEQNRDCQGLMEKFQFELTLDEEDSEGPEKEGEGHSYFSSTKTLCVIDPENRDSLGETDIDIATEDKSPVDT
# Cytochrome P450 3A4 (Homo sapiens), sequence (P08684 whole entry, looked up): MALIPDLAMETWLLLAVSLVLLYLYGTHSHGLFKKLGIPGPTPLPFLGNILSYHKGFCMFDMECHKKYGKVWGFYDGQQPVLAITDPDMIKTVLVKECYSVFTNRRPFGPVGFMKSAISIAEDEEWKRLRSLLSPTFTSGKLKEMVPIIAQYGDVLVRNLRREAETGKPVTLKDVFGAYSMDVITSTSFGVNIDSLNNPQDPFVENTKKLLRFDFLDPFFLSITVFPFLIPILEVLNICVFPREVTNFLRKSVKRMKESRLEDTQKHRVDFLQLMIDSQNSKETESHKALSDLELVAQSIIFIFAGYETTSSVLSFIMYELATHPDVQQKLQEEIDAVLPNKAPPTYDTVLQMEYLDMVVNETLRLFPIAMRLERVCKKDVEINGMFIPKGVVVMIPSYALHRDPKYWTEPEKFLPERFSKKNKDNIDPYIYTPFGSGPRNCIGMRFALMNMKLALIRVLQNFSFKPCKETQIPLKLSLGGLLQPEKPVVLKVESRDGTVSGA
SMILES,Potency [1],"activity change, negative = inhibition [2]",Potency [3],"activity change, negative = inhibition [4]","activity, negative = inhibition [5]",Potency [6],Potency [7],outcome [8],Potency [9],"activity change, negative = inhibition [10]","max response [10, 17] [%]","max response [10, 18] [%]",Potency [11],Potency [12],Potency [13],Potency [14],Potency [15],Potency [16]
COCCn1c(=O)c(-c2cccc(C#N)c2)nc2cnc(N(C)C)nc21,> 11.4 µM (inactive),-1.01% (inactive),2 µM (active),-2.05% (inactive),-10.5% (inactive),> 9.22 µM (inactive),> 46 µM (inactive),inactive,inactive,3.6% (inactive),16.6,17.9,inactive,inactive,inactive,inactive,inactive,
CN(C)Cc1ccccc1-c1nc(N(C)C)c2ccccc2n1,> 11.4 µM (inactive),19.8% (inactive),1.26 µM (active),13.2% (inactive),28.7% (inactive),> 46 µM (inactive),> 46 µM (inactive),inactive,,-2.91% (inactive),9.81,6.7,inactive,inactive,inactive,inactive,inactive,
Cc1cnc(CNc2ncnc3ccc(-c4ccoc4)cc23)cn1,> 11.4 µM (inactive),-14.2% (inactive),12.6 µM (active),-6.73% (inactive),-13.1% (inactive),> 46 µM (inactive),> 46 µM (inactive),inactive,inactive,0.59% (inactive),20.6,16.4,251 nM (active),224 nM (active),224 nM (active),inactive,inactive,inactive
